Compounds without any hit were thinned out: in the full panel of roughly 79,000, 15% have a hit. Unmarked numbers belong to inactive results. Activity calls are given as the source filed them. Cut-off read from the data, not from the text of the source: active = growth inhibition above about 70%; inactive = the rest.
Experiment: NCI Yeast Anticancer Drug Screen. Data for the mlh1 rad18 strain (AID 175)
Settings: S. cerevisiae mlh1 rad18 strain growth inhibition, active compounds read high
Protocol: Growth inhibition of yeast strains with defined genetic alterations is measured as a screen for potential anti-cancer activity. Selected strains with alterations in DNA damage repair or cell cycle control were exposed to compounds and growth inhibition was measured relative to vehicle treated controls. The strain used in this assay is mlh1 rad18

[1] = at 5.0 µM (retest, dose inferred, filed as 0.5)
[2] = at 50.0 µM (retest, dose inferred, filed as 5.0)

Row | Structure (SMILES) | growth inhibition [1] | growth inhibition [2] | growth inhibition (at 50.0 µM)
1 | CCCCCCCCC/C=C/C=C/C(=O)NCC(=O)NC1C(O)C(O)C(Nc2ncnc3nc[nH]c23)OC1C(O)CO (configuration not stated) | 20% | 41% | 49.4%
2 | O=[N+]([O-])c1cccc2nc3ccccc3c(NCCCN3CCOCC3)c12 | 95% (active) | 98% (active) | 98.2% (active)
3 | C/C(=N\NC(=S)SCc1ccccc1)c1ccccn1 | -12% | 95% (active) | 87.5% (active)
4 | O=[N+]([O-])c1cccc([N+](=O)[O-])c1S(=O)(=O)c1ccccc1 | 41% | 76% (active) | 87.9% (active)
5 | O=C(OCCN1CCCCCC1)C(c1ccsc1)C1CCCCC1 (configuration not stated) | 2% | 33% | 79.4% (active)
6 | O=C(NCCCNCCCNC(=O)c1cc(-c2ccccc2)nc2ccccc12)c1cc(-c2ccccc2)nc2ccccc12 | 17% | 78% (active) | 89.4% (active)
7 | C[Si](C)(C)CNC(=O)OCc1ccccc1 | -14% | -1% | 7.5%
8 | CC(C)/C(Cl)=N\OC(=O)Nc1ccc(F)cc1 | 33% | 54% | -41.8%
9 | N/C(=N\OC(=O)NC(Cl)=C(Cl)Cl)c1cc(C(F)(F)F)cc(C(F)(F)F)c1 | 42% | 67% | 88% (active)
10 | CC[C@@]1(O)C(=O)OCc2c1cc1n(c2=O)Cc2cc3c(N)cccc3nc2-1 | -6% | 1% | 5.1%
11 | Cc1cc(I)ccc1N | 41% | 73% (active) | 85.6% (active)
12 | CCN(CC)CCNc1ccc([N+](=O)[O-])c2nc3ccc(OC)cc3c(N)c12 | -22% | 86% (active) | 68%
13 | Cc1nn(-c2cc(Cl)ccc2[N+](=O)[O-])c(C)c1Cl | -3% | -9% | 15.2%
14 | CC(=O)OCCOCNC(=S)N/N=C(\C)c1cnccn1 | -29% | -7% | 62.4%

From PubChem BioAssay (NCI)
